# Assay results from PubChem BioAssay (EPA / NIEHS).
# Where “and” joins values, the source holds several entries; their conditions need not be identical. Equal values may be shown once. Inconclusive results are not listed. Some compounds were tested as several samples or in several runs, with calls that do not always agree. Calls of active or inactive are those of the source. How the source made its calls: active means hit-call score of the fitted dose curve at least 0.9, where 1 is the maximum; inconclusive means response in the unintended direction; inactive means score below 0.9.
# Experiments:
# [1] = molecular target: Mitogen-activated protein kinase 3 (Homo sapiens) (UniProt P27361); assay: NVS_ENZ_hMAPK3: NovaScreen (NVS) Enzymatic Assay for human Mitogen-Activated Protein Kinase 3 (MAPK 3) (AID 2283177)
# Outline: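 Chemicals were first tested in duplicate at 25 uM, with hits re-run as concentration series (max 50 uM). Recombinant enzyme activity, measured 1 h post-dose in a cell-free format, was read by fluorescence/mobility shift relative to DMSO.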
# [2] = molecular target: human Matrix Metalloproteinase-2 (MMP2), MMP2 (gene 4313) (UniProt P08253); assay: NVS_ENZ_hMMP2: NovaScreen (NVS) Enzymatic Assay for human Matrix Metalloproteinase-2 (MMP2) (AID 2283184)
# Outline: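 Compounds first screened in duplicate at a single 25 uM, with actives followed up in concentration series. Recombinant human MMP2 cleaves a fluorogenic substrate; fluorescence taken at 1 h, inhibition fitted relative to DMSO.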
# [3] = molecular target: human Janus Kinase 2 (Jak2), JAK2 (gene 3717) (UniProt O60674); assay: NVS_ENZ_hJak2: NovaScreen (NVS) Enzymatic Assay for human Janus Kinase 2 (Jak2) (AID 2283169)
# Outline: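 Single-point duplicate screen at 25 uM, with hits run in concentration series to a 50 uM top dose. Substrate-product separation by mobility shift with fluorescence detection, 1 h post-dosing; DMSO baseline.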
# [4] = molecular target: human Matrix Metalloproteinase-3 (MMP3), MMP3 (gene 4314) (UniProt P08254); assay: NVS_ENZ_hMMP3: NovaScreen (NVS) Enzymatic Assay for human Matrix Metalloproteinase-3 (MMP3) (AID 2283185)
# Outline: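 Fluorescent substrate turnover by recombinant MMP3 read after 1 h, signal loss scored against DMSO. Compounds first run in duplicate at 25 uM single dose, then actives confirmed by concentration series.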
# [5] = molecular target: human Ephrin type-A Receptor 1 (EphA1), EPHA1 (gene 2041) (UniProt P21709); assay: NVS_ENZ_hEphA1: NovaScreen (NVS) Enzymatic Assay for human Ephrin type-A Receptor 1 (EphA1) (AID 2283158);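 further: activity is signal loss versus DMSO meaning EphA1 kinase inhibition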
# Outline: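 Cell-free kinase activity with recombinant protein, 1 hour after dosing; product separated by electrophoretic mobility shift, fluorescence read. Primary screen at 25 uM in duplicate; hits run as concentration-response up to 50 uM, relative to DMSO.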
# [6] = molecular target: human Insulin Receptor (InsR), INSR (gene 3643) (UniProt P06213); assay: NVS_ENZ_hInsR: NovaScreen (NVS) Enzymatic Assay for human Insulin Receptor (InsR) (AID 2283168)
# Outline: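 Cell-free enzyme assay read 1 h post-dose by fluorescence after substrate/product mobility-shift separation. Duplicate 25 uM primary screen, then singleton concentration-response up to 50 uM for compounds passing threshold; loss of signal vs DMSO.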
# [7] = molecular target: human Fibroblast Growth Factor Receptor 1 (FGFR1), FGFR1 (gene 2260) (UniProt P11362); assay: NVS_ENZ_hFGFR1: NovaScreen (NVS) Enzymatic Assay for human Fibroblast Growth Factor Receptor 1 (FGFR1) (AID 2283159);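 on AC50: hits lower the signal so potencies describe inhibitors of the kinase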
# Outline: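 Cell-free recombinant kinase with fluorescent substrate, product separated by electrophoretic mobility shift; read 1 hour after dosing, loss of signal relative to DMSO. Initial screen in duplicate at 25 uM, actives followed in concentration series.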
# [8] = molecular target: Histone deacetylase 3 (Homo sapiens) (UniProt O15379); assay: NVS_ENZ_hHDAC3: NovaScreen (NVS) Enzymatic Assay for human Histone Deacetylase 3 (HDAC3) (AID 2283163)
# Outline: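 Cell-free enzyme format: loss of fluorescent product after mobility-shift separation, 1 h incubation, recombinant human HDAC3. Single 25 uM duplicate screen first, then concentration series to a 50 uM top for hits; DMSO as baseline.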
# [9] = molecular target: human Esterase Plasma (ES), BCHE (gene 590) (UniProt P06276); assay: NVS_ENZ_hES: NovaScreen (NVS) Enzymatic Assay for human Esterase Plasma (ES) (AID 2283157)
# Outline: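 Screening ran at 25 uM in duplicate, followed by singleton concentration series reaching 50 uM for actives. Human plasma protein, colorimetric detection, 0.25 h exposure, DMSO negative control.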
# [10] = molecular target: human Mitogen-Activated Protein Kinase 1 (MAPK 1), MAPK1 (gene 5594) (UniProt P28482); assay: NVS_ENZ_hMAPK1: NovaScreen (NVS) Enzymatic Assay for human Mitogen-Activated Protein Kinase 1 (MAPK 1) (AID 2283175)
# Outline: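 Cell-free recombinant human MAPK1 enzymatic assay, fluorescence/electrophoretic mobility shift read at 1 h; loss of signal vs DMSO. Primary screen in duplicate at 25 uM; actives (e.g. ≥30% inhibition) run as concentration-response up to 50 uM.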
# [11] = molecular target: human IkappaB Kinase alpha (IKKa), CHUK (gene 1147) (UniProt O15111); assay: NVS_ENZ_hIKKa: NovaScreen (NVS) Enzymatic Assay for human IkappaB Kinase alpha (IKKa) (AID 2283167)
# Outline: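 Compounds first run in duplicate at 25 uM, those meeting threshold (e.g. 30% inhibition) retested to maximum 50 uM. Enzyme activity of recombinant IKKa measured by fluorescence with electrophoretic mobility shift separation, 1 hour post-dosing, DMSO baseline.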
# [12] = molecular target: Protein deacetylase HDAC6 (Homo sapiens) (UniProt Q9UBN7); assay: NVS_ENZ_hHDAC6: NovaScreen (NVS) Enzymatic Assay for human Histone Deacetylase 6 (HDAC6) (AID 2283164)
# Outline: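 Concentration-response runs up to 50 uM followed a duplicate 25 uM single-point screen. Deacetylase activity of recombinant human HDAC6 read by fluorescence after 1 h, with mobility-shift separation of substrate and product; DMSO as baseline.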
# [13] = molecular target: Glycogen synthase kinase-3 beta (Homo sapiens) (UniProt P49841); assay: NVS_ENZ_hGSK3b: NovaScreen (NVS) Enzymatic Assay for human Glycogen Synthase Kinase-3 beta (GSK3b) (AID 2283165)
# Outline: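 Recombinant enzyme with specific fluorescent substrate, 1 h, product separated by electrophoretic mobility shift. Primary duplicate screen at 25 uM; actives (e.g. 30% inhibition) followed in singleton concentration-response to 50 uM. Signal loss fitted versus DMSO.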
# [14] = molecular target: human MAP Kinase-Activated Protein Kinase 2 (MAPKAPK2), MAPKAPK2 (gene 9261) (UniProt P49137); assay: NVS_ENZ_hMAPKAPK2: NovaScreen (NVS) Enzymatic Assay for human MAP Kinase-Activated Protein Kinase 2 (MAPKAPK2) (AID 2283178)
# Outline: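 Chemicals screened in duplicate at 25 uM, then to 50 uM top concentration in concentration-response, against recombinant human MAPKAPK2; substrate conversion read 1 hr post-dosing by fluorescence after electrophoretic mobility-shift separation, loss-of-signal relative to DMSO.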
# [15] = molecular target: human Matrix Metalloproteinase-7 (MMP7), MMP7 (gene 4316) (UniProt P09237); assay: NVS_ENZ_hMMP7: NovaScreen (NVS) Enzymatic Assay for human Matrix Metalloproteinase-7 (MMP7) (AID 2283183)
# Outline: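 Compounds first tested at 25 uM in duplicate, then at up to 50 uM in concentration series if active. Protease activity measured by fluorescence intensity 1 h after dosing, with fitting relative to DMSO.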
# [16] = molecular target: human FYN Proto-Oncogene, Src family Tyrosine Kinase (Fyn), FYN (gene 2534) (UniProt P06241); assay: NVS_ENZ_hFyn: NovaScreen (NVS) Enzymatic Assay for human FYN Proto-Oncogene, Src family Tyrosine Kinase (Fyn) (AID 2283161)
# Outline: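 Cell-free kinase activity read by fluorescence after mobility-shift separation of substrate and product, 1 h post-dose. Initial single concentration 25 uM in duplicate, then concentration-response follow-up; DMSO baseline.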
# [17] = molecular target: human MET Proto-Oncogene, Receptor Tyrosine Kinase (MET), MET (gene 4233) (UniProt P08581); assay: NVS_ENZ_hMet: NovaScreen (NVS) Enzymatic Assay for human MET Proto-Oncogene, Receptor Tyrosine Kinase (MET) (AID 2283180)
# Outline: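 Hits from a 25 uM duplicate screen were retested in concentration series up to 50 uM. Enzyme activity was measured by fluorescence after electrophoretic separation of product from substrate, 1 h after compound addition, relative to DMSO.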
# [18] = molecular target: Collagenase 3 (Homo sapiens) (UniProt P45452); assay: NVS_ENZ_hMMP13: NovaScreen (NVS) Enzymatic Assay for human Matrix Metalloproteinase-13 (MMP13) (AID 2283182)
# Outline: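 Recombinant MMP13 cleaving fluorescent substrate, cell-free, measured 1 h after dosing. Primary duplicate screen at 25 uM; actives tested in concentration-response up to 50 uM; loss of signal relative to DMSO.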
# [19] = molecular target: human NIMA (Never In Mitosis Gene A)-Related Kinase 2 (NEK2), NEK2 (gene 4751) (UniProt P51955); assay: NVS_ENZ_hNEK2: NovaScreen (NVS) Enzymatic Assay for human NIMA (Never In Mitosis Gene A)-Related Kinase 2 (NEK2) (AID 2283188)
# Outline: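 Compounds were first screened in duplicate at 25 uM, with actives followed up in concentration series. Recombinant NEK2 activity, cell-free, was read 1 h after dosing by fluorescence intensity after mobility-shift separation. Signal loss was scored against DMSO.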
# [20] = molecular target: human Mitogen- and Stress-activated Protein Kinase-1 (Msk1), RPS6KA5 (gene 9252) (UniProt O75582); assay: NVS_ENZ_hMsk1: NovaScreen (NVS) Enzymatic Assay for human Mitogen- and Stress-activated Protein Kinase-1 (Msk1) (AID 2283187)
# Outline: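 Chemicals first run in duplicate at 25 uM, with actives followed up in singleton concentration series to 50 uM maximum. Enzyme activity came from substrate/product mobility-shift separation with fluorescence detection after 1 h incubation of the recombinant protein.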
# Chain of human Fibroblast Growth Factor Receptor 1 (FGFR1), FGFR1 (gene 2260) (P11362 whole entry, looked up): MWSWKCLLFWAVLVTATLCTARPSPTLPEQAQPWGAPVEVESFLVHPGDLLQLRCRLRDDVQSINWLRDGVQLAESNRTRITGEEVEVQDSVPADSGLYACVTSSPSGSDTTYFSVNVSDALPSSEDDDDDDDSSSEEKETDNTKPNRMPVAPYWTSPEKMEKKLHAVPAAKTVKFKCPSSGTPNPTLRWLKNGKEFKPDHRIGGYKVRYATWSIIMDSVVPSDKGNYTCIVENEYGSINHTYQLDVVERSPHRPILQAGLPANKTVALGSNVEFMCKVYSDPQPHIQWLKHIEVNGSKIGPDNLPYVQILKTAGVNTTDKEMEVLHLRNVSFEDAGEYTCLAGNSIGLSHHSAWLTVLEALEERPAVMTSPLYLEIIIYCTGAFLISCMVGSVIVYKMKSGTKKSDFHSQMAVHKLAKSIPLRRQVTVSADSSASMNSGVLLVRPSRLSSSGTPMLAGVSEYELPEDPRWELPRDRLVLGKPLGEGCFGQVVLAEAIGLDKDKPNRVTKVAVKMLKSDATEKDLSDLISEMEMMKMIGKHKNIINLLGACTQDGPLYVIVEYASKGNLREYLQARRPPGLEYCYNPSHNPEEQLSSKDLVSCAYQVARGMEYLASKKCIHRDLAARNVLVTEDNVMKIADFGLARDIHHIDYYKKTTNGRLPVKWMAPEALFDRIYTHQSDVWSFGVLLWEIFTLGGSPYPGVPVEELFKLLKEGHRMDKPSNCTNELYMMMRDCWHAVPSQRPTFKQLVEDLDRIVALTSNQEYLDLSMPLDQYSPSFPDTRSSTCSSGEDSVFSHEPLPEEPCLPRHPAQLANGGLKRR
# Chain of human Matrix Metalloproteinase-3 (MMP3), MMP3 (gene 4314) (P08254 whole entry, looked up): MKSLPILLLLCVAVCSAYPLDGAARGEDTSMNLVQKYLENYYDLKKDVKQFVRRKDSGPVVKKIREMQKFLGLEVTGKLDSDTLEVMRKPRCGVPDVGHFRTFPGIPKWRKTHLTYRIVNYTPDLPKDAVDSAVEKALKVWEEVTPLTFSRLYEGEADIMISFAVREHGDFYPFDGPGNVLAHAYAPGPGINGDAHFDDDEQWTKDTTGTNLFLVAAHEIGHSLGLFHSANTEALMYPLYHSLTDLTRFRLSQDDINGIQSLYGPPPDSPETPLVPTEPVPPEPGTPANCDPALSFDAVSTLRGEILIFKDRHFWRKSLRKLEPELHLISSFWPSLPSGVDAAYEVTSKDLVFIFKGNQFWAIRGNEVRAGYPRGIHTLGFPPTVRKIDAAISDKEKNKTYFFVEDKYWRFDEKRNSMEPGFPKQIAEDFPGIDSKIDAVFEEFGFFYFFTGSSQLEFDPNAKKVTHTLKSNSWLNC
# Chain of Glycogen synthase kinase-3 beta (Homo sapiens) (P49841 whole entry, looked up): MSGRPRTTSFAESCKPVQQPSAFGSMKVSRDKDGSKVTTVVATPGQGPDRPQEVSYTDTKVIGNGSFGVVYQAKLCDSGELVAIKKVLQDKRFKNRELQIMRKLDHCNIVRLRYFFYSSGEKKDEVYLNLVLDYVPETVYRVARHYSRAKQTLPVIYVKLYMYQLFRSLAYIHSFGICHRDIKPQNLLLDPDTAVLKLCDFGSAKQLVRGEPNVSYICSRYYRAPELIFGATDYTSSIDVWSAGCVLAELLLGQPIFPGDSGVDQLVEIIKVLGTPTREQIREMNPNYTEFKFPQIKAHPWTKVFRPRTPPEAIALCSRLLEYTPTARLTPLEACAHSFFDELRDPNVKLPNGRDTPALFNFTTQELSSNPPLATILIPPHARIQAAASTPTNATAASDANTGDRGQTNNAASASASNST
# Chain of human Janus Kinase 2 (Jak2), JAK2 (gene 3717) (O60674 whole entry, looked up): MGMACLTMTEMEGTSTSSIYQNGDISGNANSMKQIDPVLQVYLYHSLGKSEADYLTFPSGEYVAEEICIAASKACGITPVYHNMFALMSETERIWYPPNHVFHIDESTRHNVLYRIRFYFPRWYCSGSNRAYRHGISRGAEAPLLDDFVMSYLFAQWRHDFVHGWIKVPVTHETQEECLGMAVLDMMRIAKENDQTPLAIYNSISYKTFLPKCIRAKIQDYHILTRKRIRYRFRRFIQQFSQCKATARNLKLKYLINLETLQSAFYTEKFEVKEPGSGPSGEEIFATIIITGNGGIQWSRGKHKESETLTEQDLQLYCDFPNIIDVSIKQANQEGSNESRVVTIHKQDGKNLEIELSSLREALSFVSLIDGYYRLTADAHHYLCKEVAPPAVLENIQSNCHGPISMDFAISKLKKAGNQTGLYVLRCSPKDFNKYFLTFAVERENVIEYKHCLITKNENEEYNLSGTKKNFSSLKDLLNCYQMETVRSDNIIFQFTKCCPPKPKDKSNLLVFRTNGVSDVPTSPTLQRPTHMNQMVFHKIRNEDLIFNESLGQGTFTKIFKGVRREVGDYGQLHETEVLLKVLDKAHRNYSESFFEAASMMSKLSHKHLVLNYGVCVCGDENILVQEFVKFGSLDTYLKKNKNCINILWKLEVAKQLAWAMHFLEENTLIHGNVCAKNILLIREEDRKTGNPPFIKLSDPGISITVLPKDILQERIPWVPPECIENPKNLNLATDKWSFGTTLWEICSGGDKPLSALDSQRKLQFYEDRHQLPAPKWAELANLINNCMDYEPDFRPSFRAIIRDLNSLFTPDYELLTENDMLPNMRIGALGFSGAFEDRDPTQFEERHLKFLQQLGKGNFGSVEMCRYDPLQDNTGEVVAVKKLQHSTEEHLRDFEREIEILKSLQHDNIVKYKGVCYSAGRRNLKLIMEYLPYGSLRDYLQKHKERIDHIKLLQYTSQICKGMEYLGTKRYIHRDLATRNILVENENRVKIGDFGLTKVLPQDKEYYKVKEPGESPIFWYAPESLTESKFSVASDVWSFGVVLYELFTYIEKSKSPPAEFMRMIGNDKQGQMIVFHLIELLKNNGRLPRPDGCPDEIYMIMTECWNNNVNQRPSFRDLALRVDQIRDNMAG
# Chain of human Esterase Plasma (ES), BCHE (gene 590) (P06276 whole entry, looked up): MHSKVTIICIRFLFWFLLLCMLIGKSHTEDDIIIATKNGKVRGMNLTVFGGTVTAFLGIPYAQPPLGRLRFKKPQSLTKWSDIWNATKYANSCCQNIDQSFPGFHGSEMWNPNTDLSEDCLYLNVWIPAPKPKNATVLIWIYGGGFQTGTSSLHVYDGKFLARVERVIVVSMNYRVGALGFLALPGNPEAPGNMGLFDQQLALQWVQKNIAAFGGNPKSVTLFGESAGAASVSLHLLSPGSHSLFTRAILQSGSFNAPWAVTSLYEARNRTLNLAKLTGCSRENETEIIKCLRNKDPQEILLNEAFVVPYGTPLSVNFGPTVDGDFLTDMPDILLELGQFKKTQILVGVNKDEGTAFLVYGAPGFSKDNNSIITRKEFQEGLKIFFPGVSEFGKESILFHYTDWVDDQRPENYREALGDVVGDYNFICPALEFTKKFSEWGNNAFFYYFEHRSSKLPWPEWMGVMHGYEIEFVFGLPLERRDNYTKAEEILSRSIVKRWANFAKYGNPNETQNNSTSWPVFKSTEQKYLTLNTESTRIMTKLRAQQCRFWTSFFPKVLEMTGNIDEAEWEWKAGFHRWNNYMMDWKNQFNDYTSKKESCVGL
# Chain of Mitogen-activated protein kinase 3 (Homo sapiens) (P27361 whole entry, looked up): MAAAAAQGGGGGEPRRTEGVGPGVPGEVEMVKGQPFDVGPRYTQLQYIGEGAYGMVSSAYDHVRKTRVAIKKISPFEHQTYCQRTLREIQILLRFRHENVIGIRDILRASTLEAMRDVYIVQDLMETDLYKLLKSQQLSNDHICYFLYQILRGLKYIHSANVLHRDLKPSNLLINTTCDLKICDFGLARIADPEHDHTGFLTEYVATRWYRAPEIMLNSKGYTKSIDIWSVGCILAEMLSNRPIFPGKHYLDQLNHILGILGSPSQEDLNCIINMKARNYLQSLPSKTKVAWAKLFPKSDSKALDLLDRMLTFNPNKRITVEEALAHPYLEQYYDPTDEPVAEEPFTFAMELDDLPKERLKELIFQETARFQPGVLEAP
# Chain of human MAP Kinase-Activated Protein Kinase 2 (MAPKAPK2), MAPKAPK2 (gene 9261) (P49137 whole entry, looked up): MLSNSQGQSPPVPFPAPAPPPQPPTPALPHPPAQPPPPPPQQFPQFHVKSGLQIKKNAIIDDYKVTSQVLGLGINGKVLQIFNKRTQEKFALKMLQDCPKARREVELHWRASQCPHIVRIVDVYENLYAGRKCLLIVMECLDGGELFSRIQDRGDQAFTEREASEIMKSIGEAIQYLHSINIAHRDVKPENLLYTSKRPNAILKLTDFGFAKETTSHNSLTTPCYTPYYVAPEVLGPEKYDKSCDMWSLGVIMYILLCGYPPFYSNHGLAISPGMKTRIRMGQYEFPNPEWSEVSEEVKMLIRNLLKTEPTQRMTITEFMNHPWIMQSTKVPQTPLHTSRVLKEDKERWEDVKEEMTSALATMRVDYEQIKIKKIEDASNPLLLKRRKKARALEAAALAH
# Chain of human Matrix Metalloproteinase-7 (MMP7), MMP7 (gene 4316) (P09237 whole entry, looked up): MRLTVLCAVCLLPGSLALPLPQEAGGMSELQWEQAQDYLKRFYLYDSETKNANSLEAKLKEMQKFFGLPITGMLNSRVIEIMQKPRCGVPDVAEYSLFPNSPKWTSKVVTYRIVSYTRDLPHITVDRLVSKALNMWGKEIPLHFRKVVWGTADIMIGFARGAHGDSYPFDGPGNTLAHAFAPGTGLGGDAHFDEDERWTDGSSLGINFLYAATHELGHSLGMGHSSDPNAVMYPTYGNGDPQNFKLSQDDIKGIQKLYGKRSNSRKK
# Chain of Histone deacetylase 3 (Homo sapiens) (O15379 whole entry, looked up): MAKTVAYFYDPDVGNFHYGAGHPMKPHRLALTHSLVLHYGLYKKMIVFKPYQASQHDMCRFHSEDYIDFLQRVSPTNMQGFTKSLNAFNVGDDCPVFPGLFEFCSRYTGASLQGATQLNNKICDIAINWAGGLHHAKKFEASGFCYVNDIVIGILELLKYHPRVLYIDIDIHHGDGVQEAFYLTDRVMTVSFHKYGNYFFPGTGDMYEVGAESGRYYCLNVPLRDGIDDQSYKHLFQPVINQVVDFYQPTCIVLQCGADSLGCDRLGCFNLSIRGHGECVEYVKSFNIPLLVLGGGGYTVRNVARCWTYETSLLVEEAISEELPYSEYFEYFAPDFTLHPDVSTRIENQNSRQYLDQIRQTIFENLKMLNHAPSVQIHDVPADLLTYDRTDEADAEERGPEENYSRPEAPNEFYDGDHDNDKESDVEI
smiles,measurement,setting,value
Cc1ccn2nc(S(=O)(=O)Nc3c(F)cccc3F)nc2n1,outcome,[1],inactive
same,outcome,[2],inactive
Cc1cc(C2CC2)nc(Nc2ccccc2)n1,outcome,[3],inactive
same,outcome,[4],inactive
CCOC(=O)CC(SP(=O)(OC)OC)C(=O)OCC (centres undefined),outcome,[2],inactive
O=C(O)c1cc(Oc2ccc(C(F)(F)F)cc2Cl)ccc1[N+](=O)[O-],outcome,[5],inactive
CCC(=NOC/C=C/Cl)C1=C(O)CC(C2CCOCC2)CC1=O (centres undefined),outcome,[6],inactive
C#CC(C)(C)NC(=O)c1cc(Cl)cc(Cl)c1,outcome,[4],inactive
CCOC(=O)COc1cc(-c2nn(C)c(OC(F)F)c2Cl)c(F)cc1Cl,outcome,[7],inactive
CNc1cnn(-c2cccc(C(F)(F)F)c2)c(=O)c1Cl,outcome,[8],inactive
CCOP(=S)(Oc1cnc(C(C)(C)C)nc1)OC(C)C (centres undefined),AC50,[9],25 µM (active)
C[N+]1(C)CCCCC1,outcome,[7],inactive
C=C(C)[C@H]1Cc2c(ccc3c2O[C@@H]2COc4cc(OC)c(OC)cc4[C@@H]2C3=O)O1,outcome,[10],inactive
CCC(CC)Nc1c([N+](=O)[O-])cc(C)c(C)c1[N+](=O)[O-],outcome,[11],inactive
CN(C)C(=O)Nc1cccc(C(F)(F)F)c1,outcome,[1],inactive
CC(C1CC1)C(O)(Cn1cncn1)c1ccc(Cl)cc1 (centres undefined),outcome,[1],inactive
N#CSCSC#N,AC50,[12],3.68 µM (active)
same,outcome,[13],inactive
same,outcome,[14],inactive
same,outcome,[15],inactive
O=c1ccc(=O)[nH][nH]1,AC50,[8],14.5 µM (active)
same,outcome,[3],inactive
S=C1NCCN1,outcome,[16],inactive
same,outcome,[11],inactive
same,outcome,[1],inactive
same,outcome,[14],inactive
same,outcome,[17],inactive
same,outcome,[18],inactive
same,outcome,[15],inactive
same,outcome,[4],inactive
CC(C)[C@H](C(=O)O[C@H](C#N)c1cccc(Oc2ccccc2)c1)c1ccc(Cl)cc1,outcome,[16],inactive
same,AC50,[18],13 µM (active)
CCCCOC(=O)c1ccccc1C(=O)O,outcome,[9],inactive
CNC(=O)ON=C(C)SC,outcome,[19],inactive
CNC(=O)ON=C(SC)C(=O)N(C)C,AC50,[9],20.2 µM (active)
CCOP(=S)(OCC)Oc1cc(C)nc(C(C)C)n1,outcome,[12],inactive
same,outcome,[15],inactive
CNC(=O)Oc1cccc2c1OC(C)(C)O2,AC50,[15],6.07 µM (active)
COc1ccc(C(=CC(=O)N2CCOCC2)c2ccc(Cl)cc2)cc1OC,outcome,[1],inactive
CC1=NNC(=O)N(/N=C/c2cccnc2)C1,AC50,[13],32.8 µM (active)
same,outcome,[4],inactive
COc1cccc(C(=O)NN(C(=O)c2cc(C)cc(C)c2)C(C)(C)C)c1C,outcome,[11],inactive
CCc1cnc(C2=NC(C)(C(C)C)C(=O)N2)c(C(=O)O)c1 (centres undefined),AC50,[15],8.62 µM (active)
CCCSP(=O)(OCC)Oc1ccc(Br)cc1Cl (centres undefined),AC50,[9],0.968 µM (active)
CC(C)N(C(=O)SCC(Cl)=C(Cl)Cl)C(C)C,outcome,[11],inactive
CC[C@H](C)[C@H]1O[C@]2(C=C[C@@H]1C)C[C@@H]1C[C@@H](C/C=C(\C)[C@@H](O[C@H]3C[C@H](OC)[C@@H](O[C@H]4C[C@H](OC)[C@@H](NC)[C@H](C)O4)[C@H](C)O3)[C@@H](C)/C=C/C=C3\CO[C@@H]4[C@H](O)C(C)=C[C@@H](C(=O)O1)[C@]34O)O2,AC50,[7],16.5 µM (active)
same,AC50,[3],15.4 µM (active)
same,outcome,[17],inactive
COP(=O)(OC)SCn1c(=O)oc2cc(Cl)cnc21,AC50,[9],18.5 µM (active)
Nc1c(Cl)cc([N+](=O)[O-])cc1Cl,outcome,[13],inactive
same,outcome,[14],inactive
same,outcome,[4],inactive
same,outcome,[20],inactive
CCNc1nc(Cl)nc(NC(C)(C)C#N)n1,outcome,[13],inactive
same,outcome,[6],inactive
CCOP(=S)(OCC)Oc1ccc([N+](=O)[O-])cc1,AC50,[9],17.5 µM (active)
CN(C)[C@@H]1C(=O)C(C(N)=O)=C(O)[C@@]2(O)C(=O)C3=C(O)c4c(O)cccc4[C@@](C)(O)[C@H]3[C@H](O)[C@@H]12,outcome,[9],inactive
same,outcome,[5],inactive
same,AC50,[7],5.86 µM (active) and 7.55 µM (active)
same,outcome,[7],inactive
same,AC50,[10],15 µM (active)
same,AC50,[1],19.1 µM (active)
same,outcome,[1],inactive
same,outcome,[15],inactive
CCOP(=S)(OCC)OC(Cl)C(Cl)(Cl)Cl (centres undefined),AC50,[9],16.2 µM (active)
same,outcome,[4],inactive
CCOP(=O)(OCC)Oc1cc(C)nc(C(C)C)n1,AC50,[15],11.8 µM (active)
same,outcome,[4],inactive
COP(=O)(OC)OC(Br)C(Cl)(Cl)Br (centres undefined),AC50,[9],3.82 µM (active)
